The campaign covered roughly 330,000 compounds. About 7,700 (2.3%) were called active. Inconclusive results (about 26%) are left out. The call rests on the fitted dose curve; in most records, active means well fitted inhibition curve with a large enough effect; inconclusive means small, poorly fitted or top-dose-only effect, or effect the other way; inactive means flat fitted curve, though single readings scatter. What follows is part of a selection rich in actives, with near analogues and random picks from the rest.
experiment: qHTS screen for small molecules that inhibit ELG1-dependent DNA repair in human embryonic kidney (HEK293T) cells expressing luciferase-tagged ELG1; details: HEK293T ELG1-luciferase reporter, luminescence, 16 h, DNA damage induced by 5-fluorouridine; series mostly up to 46.1 µM; activity change, negative = inhibition: at the top concentration; further: nearly all actives have a fitted effect of over 55% in size
Outline: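 DMSO vehicle served as the neutral condition. Each well held 2,000 cells given 5-fluorouridine plus compound; after 16 hr at 37 °C/5% CO2, ONE-Glo was added and luciferase measured 30 min later.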
On the % scale 0 is the no-effect control and ±100 the full control effect; potency means the concentration at half of the fitted maximal effect.

Row | SMILES | activity change, negative = inhibition | Potency
1 | O=C(Nc1ccc(-c2csc(Nc3cccc(C(F)(F)F)c3)n2)cc1)c1cccc(C(F)(F)F)c1 | – | 10.3 µM (active)
2 | Cn1nccc1C(=O)N1CCCC(C(=O)c2ccc(Oc3ccccc3)cc2)C1 (configuration not stated) | -11% (inactive) | –
3 | CC1CC(=NNC(=O)C2COc3ccccc3O2)CC(C)(C)C1 (configuration not stated) | 25.5% (inactive) | –
4 | CCCn1c(C2CCCN2c2nc(-c3ccc(C)cc3)cs2)nc2cc(Cl)c(N3CCCCC3)cc21 (configuration not stated) | -1.63% (inactive) | –
5 | CC(Oc1ccc(Cl)cc1Cl)C(=O)/C=C/N(C)C (configuration not stated) | 2.25% (inactive) | –
6 | CN1/C(=C\C(=O)c2cccnc2Cl)C(C)(C)c2ccccc21 | 11.6% (inactive) | –
7 | Cc1nc2ccc(NC(=O)C3CCCCC3)cc2s1 | 11.8% (inactive) | –
8 | Cc1ccc(Nc2nc(N3CCOCC3)nc(N3CCOCC3)n2)cc1Cl | – | 0.651 µM (active)
9 | C/C(N)=C(/C#N)C(=O)COC(=O)c1cc(-c2ccccc2)nc2ccc(Br)cc12 | 6.28% (inactive) | –
10 | CCn1nc(C(=O)NNC(=O)C2CSC3(C)CCC(=O)N23)c2ccccc2c1=O (configuration not stated) | 10.3% (inactive) | –
11 | CC(Oc1ccc(Br)cc1)C(=O)NCC(c1ccco1)N1CCCCC1 (configuration not stated) | -0.374% (inactive) | –
12 | CCCCC(=O)Nc1nc(C)c(-c2csc(Nc3ccc(Cl)cc3)n2)s1 | – | 20.6 µM (active)
13 | COc1cccc(-n2c(SCC(=O)NC3CCS(=O)(=O)C3)nc3ccccc3c2=O)c1 (configuration not stated) | 6.94% (inactive) | –
14 | COc1ccc(-c2nn(-c3ccccc3)cc2/C=N/Nc2ccccn2)cc1OC | – | 14.6 µM (active)
15 | O=[N+]([O-])c1ccc(O)c(/C=N/Nc2ccccc2[N+](=O)[O-])c1 | – | 18.3 µM (active)
16 | FC(F)(F)c1ccc2c3n(nc2c1)CCN=C3c1ccc(Cl)cc1 | 20% (inactive) | –
17 | O=[N+]([O-])c1ccc(N2CCN(c3ccc(O)cc3)CC2)c(Cl)c1 | – | 23.1 µM (active)
18 | COc1ccccc1NC(=O)c1cc(Cl)nc2ccccc12 | -10.3% (inactive) | –
19 | CC(=O)NC(Cc1c[nH]c2ccccc12)C(=O)O (configuration not stated) | -11% (inactive) | –
20 | CCC(C)[C@H](NC(=O)N1CCn2c1nc1ccccc12)C(=O)NCc1ccc(OC)cc1 (some centres not stated) | 7.99% (inactive) | –
21 | Cn1c(=O)c2c(ncn2CCc2ccccc2)n(C)c1=O | 8.66% (inactive) | –
22 | Cc1ccc(C)c(N2CCN(C(=O)CCc3nc4ccccc4[nH]3)CC2)c1 | -4.67% (inactive) | –
23 | Cc1ccc2[nH]cc(CCNC(=O)C3CCCCC3)c2c1 | -2.4% (inactive) | –
24 | Cc1cc(C)c(S(=O)(=O)N2CCCC2CNC(=O)c2ccc3c(c2)OCO3)c(C)c1 (configuration not stated) | -14.4% (inactive) | –

Row | SMILES | activity change, negative = inhibition | Potency
25 | CCCCn1nc(C(=O)Nc2cccc(C(=O)NC3CC3)c2)c2ccccc2c1=O | – | 13 µM (active)
26 | CCN(CC(=O)NCc1cccs1)S(=O)(=O)c1ccc(NC(C)=O)cc1 | 8.48% (inactive) | –
27 | C=CCN1CN(S(=O)(=O)c2ccc(OC)cc2)c2nc3ccccc3nc21 | 4.11% (inactive) | –
28 | Cc1cccc2nc(CSc3nc4[nH]ncc4c(=O)n3-c3cccc(Cl)c3)cc(=O)n12 | – | 20.6 µM (active)
29 | O=C(NNC(=O)c1cccc(S(=O)(=O)Nc2ccc(Cl)cc2)c1)c1ccc(=O)[nH]c1 | 1.65% (inactive) | –
30 | CCOC(CNC(=O)C1CCN(S(=O)(=O)c2ccc3nc4c(c(C(=O)O)c3c2)CC(C)CC4)CC1)OCC (configuration not stated) | 5.78% (inactive) | –
31 | COc1cccc(NC(=O)CN(C)C(=O)Cc2ccc(Cl)cc2Cl)c1 | -1.46% (inactive) | –
32 | CCN(c1ccccc1)S(=O)(=O)c1cccc(C(=O)O)c1 | 0.0915% (inactive) | –
33 | CCOC(=O)C1CCN(C(=O)Cn2nc(C)c3c(C)n(-c4ccccc4)nc3c2=O)CC1 | 3.06% (inactive) | –
34 | Cc1cc(C)c(OCC(=O)N(Cc2cccs2)C2CCS(=O)(=O)C2)c(C)c1 (configuration not stated) | -4.24% (inactive) | –
35 | O=S(=O)(NC1CCCCC1N1CCN(c2ccccc2F)CC1)c1ccccc1 (configuration not stated) | -4.79% (inactive) | –
36 | O=c1oc2ccccc2c(NC2CCCCC2)c1NS(=O)(=O)c1ccc(Cl)cc1 | -0.699% (inactive) | –
37 | Cc1ccc(NC(=O)c2ccc(S(=O)(=O)NCC3CCCO3)cc2)cc1C (configuration not stated) | -12.5% (inactive) | –
38 | O=C1C(=O)N(CCN2CCOCC2)C(c2cccc(Cl)c2)/C1=C(/O)c1ccc2c(c1)OCO2 (configuration not stated) | 6.98% (inactive) | –
39 | O=C(NCc1ccccc1CN1CCCC1)c1cccc(S(=O)(=O)Nc2ccc(F)cc2)c1 | 2.84% (inactive) | –
40 | CC(C)(C)OC(=O)N1CCC(C(=O)NNC(=O)c2ccc(Cl)cc2Cl)CC1 | 12.8% (inactive) | –
41 | CCCCN(C(=O)CSCC(=O)Nc1ccc(OC)cc1)c1c(N)n(CCC)c(=O)[nH]c1=O | -3.97% (inactive) | –
42 | Cc1ccc(C(=O)OCC(=O)N2CC(C)CC(C)C2)cc1S(=O)(=O)N1CCCCC1 (configuration not stated) | -2.94% (inactive) | –
43 | O=C(Nc1ccc(Br)cn1)C1CCN(S(=O)(=O)c2cccs2)CC1 | – | 5.8 µM (active)
44 | Cn1nccc1CNC(=O)c1ccnn1C | -1.3% (inactive) | –
45 | CCN(C[C@H]1N[C@@](Cc2ccccc2)(C(=O)OC)[C@H]2C(=O)N(Cc3ccccc3)C(=O)[C@@H]12)C(=O)c1ccc(C)cc1 | 0.138% (inactive) | –
46 | CCCc1cc(=O)oc2cc(OCC(=O)Nc3ccc(CN4CCOCC4)cc3)c(Cl)cc12 | -13.1% (inactive) | –
47 | O=C(Nc1nnc(-c2ccccc2)o1)c1cc(-c2cccs2)nc2ccccc12 | -10.2% (inactive) | –

Reference: PubChem BioAssay AID504467 (National Center for Advancing Translational Sciences (NCATS), 2011)
